HT1080 IDH1KD tx: qHTS for induction of synthetic lethality in tumor cells producing 2HG: qHTS for the HT-1080-IDH1KD cell line; 2% of 360,000 active; Potency, µM (series often up to 46.1 µM), actives largely listed as cytotoxic; HT-1080 IDH1 knockdown viability, ATP luminescence, 48 h
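Viability of IDH1-knockdown HT-1080 fibrosarcoma cells was assessed by CellTiter-Glo after 48 h at 37 °C with titrated compound; concentration-effect curves were classified by fit quality and response size.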
HT1080-NT tox: qHTS for induction of synthetic lethality in tumor cells producing 2HG: qHTS for the HT-1080-NT fibrosarcoma cell line | HT-1080-NT fibrosarcoma viability, CellTiter-Glo ATP luminescence, 48 h | Potency, µM (series often up to 46.1 µM), usual class: cytotoxic | 1.6% of 360,000 active | AID 686970, 2013;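 also: NT is the 2HG producing partner of a matched IDH1 knockdown line; nearly all actives have a fitted effect of over 55% in size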
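HT-1080-NT fibrosarcoma cells (2HG-overproducing), 750 cells/well in RPMI with 5% FBS, dosed after 2 h and incubated 48 h at 37C. CellTiter-Glo luminescence normalized to DMSO and no-cell wells; concentration-response curves fitted and classed.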
IL-1B inflam inh: qHTS for Inhibitors of Inflammasome Signaling: IL-1-beta AlphaLISA Primary Screen. THP-1 LPS/ATP IL-1B secretion, AlphaLISA, 16 h; active compounds read low. activity change, % at 57.5 µM. 4.7% of 360,000 active; in the data active = activity change below about -50%; inconclusive = mostly about -30% to -49%
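THP-1 cells pretreated 1 hr with compounds (up to 57.5 uM final), then stimulated with LPS (250 ng/mL final) plus ATP (1.25 mM final); secreted IL-1B measured by AlphaLISA after 16 hr, decreased signal indicating inhibition.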
TDP1 cell noCPT: qHTS for Inhibitors of human tyrosyl-DNA phosphodiesterase 1 (TDP1): qHTS in cells in absence of CPT | 15% of 420,000 active | DT40 Tdp1-/- hTDP1 cells, no CPT, ATP luminescence, 48 h | AID 686978, 2013 | Potency, µM (doses to about 46.2 µM), actives largely listed as inhibitors; also: nearly all actives have a fitted effect of over 55% in size
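No-CPT arm: Tdp1-/-;hTDP1 DT40 cells (400/well) plus compounds, incubated ≥48 hr at 37 °C. Readout CellTiter-Glo luminescence.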
TDP1 cell CPT: qHTS for Inhibitors of human tyrosyl-DNA phosphodiesterase 1 (TDP1): qHTS in cells in presence of CPT; 12% of 420,000 active; Potency, µM (doses to about 46.2 µM), hits mostly inhibitors; chicken DT40 Tdp1-/-;hTDP1 cells + 20 nM CPT, ATP luminescence, 48 h; also: nearly all actives have a fitted effect of over 55% in size
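Chicken DT40 Tdp1-/- cells complemented with human TDP1, 400 cells/well, exposed to compounds plus 20 nM camptothecin for at least 48 h at 37 C; viability read as ATP content by CellTiter-Glo luminescence.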
12-LOX inh: Primary qHTS assay for inhibitors of human arachidonate 12S-lipoxygenase (ALOX12): Round 2; Polyunsaturated fatty acid lipoxygenase ALOX12 (Homo sapiens), P18054; purified 12hLO, xylenol orange hydroperoxide absorbance; Potency, µM (doses to about 108 µM), actives largely listed as inhibitors; 1.1% of 580,000 active
Target sequence (P18054 whole entry, looked up): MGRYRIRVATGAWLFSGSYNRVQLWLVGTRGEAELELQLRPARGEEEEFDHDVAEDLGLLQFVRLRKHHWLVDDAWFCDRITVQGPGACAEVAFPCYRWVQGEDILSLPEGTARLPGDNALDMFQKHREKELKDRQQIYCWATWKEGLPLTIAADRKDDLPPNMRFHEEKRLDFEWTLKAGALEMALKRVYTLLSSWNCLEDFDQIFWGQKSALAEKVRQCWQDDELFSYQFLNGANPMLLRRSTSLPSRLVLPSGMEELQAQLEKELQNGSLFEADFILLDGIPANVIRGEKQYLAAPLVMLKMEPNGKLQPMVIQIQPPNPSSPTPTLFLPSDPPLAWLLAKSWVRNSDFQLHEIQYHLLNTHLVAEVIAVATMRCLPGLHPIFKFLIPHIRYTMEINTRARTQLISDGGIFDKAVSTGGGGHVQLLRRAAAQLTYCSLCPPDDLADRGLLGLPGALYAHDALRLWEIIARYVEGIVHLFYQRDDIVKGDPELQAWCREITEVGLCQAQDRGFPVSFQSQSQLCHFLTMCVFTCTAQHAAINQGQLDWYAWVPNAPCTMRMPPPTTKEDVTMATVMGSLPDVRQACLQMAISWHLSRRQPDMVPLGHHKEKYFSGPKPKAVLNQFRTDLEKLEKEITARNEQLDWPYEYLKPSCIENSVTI
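Purified human 12hLO at 150 nM in 25 mM Hepes, 0.01% Triton X-100, pH 7.0, preincubated 15 min at room temperature with compound. Reaction started with 40 uM arachidonic acid, 30 min at room temperature. Hydroperoxide measured by Fe-xylenol orange, 573/405 nm absorbance ratio.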
Numbers stand for hits; . = inactive; ? = inconclusive; / = no result given; [ ] = remark or other dose. This is one part of a sample in which hits are shown more often than they occur. Unless noted, calls follow the shape of the dose curve; as a rule, active = well fitted curve in the direction sought with a large enough effect; inconclusive = small, poorly fitted or top-dose-only effect, or another doubt; inactive = no such curve, though single readings can be large; an effect the other way counts as inactive or inconclusive.

SMILES | HT1080 IDH1KD tx | HT1080-NT tox | IL-1B inflam inh | TDP1 cell noCPT | TDP1 cell CPT | 12-LOX inh
COc1cccc(Cn2c(NCc3cccnc3)nc3c2c(=O)n(C)c(=O)n3C)c1 | 5.2µM | 4.6µM | . | 1µM | 1µM | .
O=C(CCc1ccccc1)NC(NC(=S)Nc1ccc(Cl)cc1)C(Cl)(Cl)Cl (centres undefined) | ? | ? | . | 4.6µM | 8.2µM | .
COC(=O)c1cccc(NS(=O)(=O)c2ccc(OC)cc2)c1C | .[9.24 µM] | 12µM | . | 6.5µM | 5.2µM | .
O=C(N/N=C/c1ccc([N+](=O)[O-])cc1)c1ccccc1OCc1ccccc1 | . | . | . | ? | . | .
CN(C)c1cc(NC(=O)CNC(C)(C)C)c(O)c2c1C[C@H]1C[C@H]3[C@H](N(C)C)C(=O)C(C(N)=O)=C(O)[C@@]3(O)C(=O)C1=C2O | / | / | / | . | . | /
Cc1cc(NC(=S)Nc2ccc(C)c(Cl)c2)n[nH]1 | . | . | . | ? | ? | 14.1µM
CCOc1ccc(/C=C/c2ccc3ccccc3[n+]2C)cc1OCC | / | / | / | 2µM | 3.98µM | /
O=C(c1ccc(F)cc1)N1CCC(Cc2nc(-c3ccccc3)no2)CC1 | / | / | / | / | / | .
O=[N+]([O-])c1ccc(Cl)c(CN2CCCCCC2)c1 | . | . | . | . | . | 0.56µM
O=C(Cc1ccc(O)cc1)N1CCOC2(CCN(C(=O)c3ccccc3)CC2)C1 | / | / | / | / | / | .[6.33 µM]
Cc1ccccc1OCC(=O)OCC(=O)Nc1ccc(Cl)cn1 | . | . | . | . | . | .
CN(C)C(=O)c1ccc(NC(=O)COc2ccccc2-c2ccccc2)cc1 | / | / | / | / | / | .
Cc1nc(SCC(=O)NC(C)(C#N)C2CC2)c2c(-c3cccs3)csc2n1 (centres undefined) | . | . | -59 | ? | ? | .
CC(=O)Nc1ccc(C)cc1S(=O)(=O)N1CCCCCC1c1ccc(C)s1 (centres undefined) | / | / | / | / | / | .
Cc1sc2nc(C(C)C)nc(SCC(=O)N3CCN(C(=O)c4ccco4)CC3)c2c1C | . | . | . | ? | ? | .
COc1ccc(F)c(CN(C)CC2CCCN(CCc3ccc(F)cc3)C2)c1 (centres undefined) | ? | ? | -57.8 | 16.4µM | ? | ?
N/C(=N\OC(=O)c1ccc(=O)n(Cc2ccc(Cl)cc2)c1)c1ccccn1 | . | ? | . | ? | 21µM | .
CC(C)/C=C(/C(=O)c1ccc(Cl)cc1Cl)n1cncn1 | . | . | -71.4 | 20.6µM | ? | ?
Cc1cc(C)n(-c2ccc(C(=O)Nc3ccc(C)c(S(=O)(=O)N4CCOCC4)c3)cc2)n1 | ? | ? | -87.8 | 16.4µM | ? | .
CN(C)CCNC(=S)Nc1ccc(-c2nc3ccccc3[nH]2)cc1 | . | . | . | . | . | .
CCCCNC(=O)C1(C)CCCCN1C(=O)c1ccc2c(c1)C(C)(C)CCC2(C)C (centres undefined) | ? | ? | . | 2.1µM | 3.7µM | .
CC(C)(C)OC(=O)C[C@H]1C/C=C\C[C@H](CC(=O)N(CCO)Cc2ccccc2)C(=O)N2CCC[C@H]2COC1=O | . | . | . | ? | 26µM | .
Cc1nc2cc(NC(=O)COc3cc(C(C)C)ccc3C)ccc2o1 | / | / | / | / | / | .
CCCn1c(N2CCN(CC(=O)c3c(C)n(C)c4ccc(OC)cc34)CC2)nc2c1c(=O)[nH]c(=O)n2C | ? | . | . | 21µM | ? | ?
Cc1ccccc1C(=O)N1CCC(N2CCCNC2=O)CC1 | / | / | / | / | / | .
SMILES | HT1080 IDH1KD tx | HT1080-NT tox | IL-1B inflam inh | TDP1 cell noCPT | TDP1 cell CPT | 12-LOX inh
COC(=O)CCCC[C@@H]1SC[C@@H]2NC(=O)N[C@@H]21 | / | / | / | . | . | /
COc1ccc(S(=O)(=O)N2CCc3ccccc32)cc1C(=O)Nc1ccc(NC(C)=O)cc1 | . | ? | . | ? | ? | .
Cc1ccc2nc(COCC(=O)N[C@H]3CC[C@@H]4CCC[C@@H]43)[nH]c2c1 | / | / | / | / | / | .
CCN(CC)C(=O)[C@@H]1C[C@@H](NC(=O)c2ccn(CC)c(=O)c2)CN1C(C)=O | / | / | / | / | / | .
CCN(CC(=O)Nc1c(F)cccc1F)C(=O)c1cccc(S(=O)(=O)N2CCCc3ccccc32)c1 | . | . | . | 16.4µM | ? | .
CCN(CC)C(=O)[C@H]1CC(CC(=O)NCCCN(C)C)C(=O)N2CCc3c([nH]c4ccccc34)[C@]12C (some centres undefined) | . | . | . | . | . | .
CCOC(=O)c1c(C)[nH]c2ccc3c(c12)CN1CCc2cc(OC)ccc2[C@@H]1O3 | / | / | / | 7.5µM | 8.4µM | .
CCCCOCCCNC(=O)C[C@@H]1C[C@@]2(C(=O)OC)CC(C)(C)CC=C2N(Cc2ccco2)C1=O | . | . | . | 23µM | 21µM | .
c1ccc(Cn2c(CN3CCCC3)nc3ccccc32)cc1 | . | . | . | 16µM | ? | .
COc1ccc(Oc2c(C)oc3cc(OS(C)(=O)=O)ccc3c2=O)cc1 | / | / | / | / | / | .
CCCn1nc(NC(=O)c2cccs2)c2cc3cc(OC)ccc3nc21 | . | . | . | 12µM | 13µM | .
Cc1cc(C(=O)NC2CC(C)(C)Cc3nc(C(C)(C)C)ncc32)n[nH]1 (centres undefined) | / | / | / | / | / | .
Cc1cnc(CC2CCN(C(=O)N(C)C)C2)n1Cc1ccccc1 (centres undefined) | / | / | / | / | / | .
C=CCOc1ccccc1CNc1ccc2c(c1)OCCO2 | ? | ? | -75 | 12µM | 15µM | /
Brc1ccc(CN2CCN(Cc3c[nH]c4ccccc34)CC2)cc1 | 20.6µM | 23.1µM | ? | 9.2µM | 2.31µM | ?
CC(Oc1ccc(F)cc1F)C(=O)N1CCC2(CC1)CC(=O)N(C)C2 (centres undefined) | / | / | / | / | / | .
CCCCn1c(CCl)nc2cc(S(=O)(=O)N3CCOCC3)ccc21 | ? | . | / | 6.5µM | 4.6µM | .
C#CCN1CCC(C(=O)NCCN2CCC(C)CC2)CC1 | / | / | / | / | / | .
CCCCOC(=O)c1ccc(NC(=O)c2cc(=O)c3ccc(C)c(C)c3o2)cc1 | / | / | / | / | / | .
